Screen size: about 310,000 compounds; about 1,000 (0.32%) were called active. The list is a sample of the results. Results with a measured potency or affinity are listed apart. Unmarked numbers belong to inactive results. The rule behind the calls is not given here.
Test: Inhibition of PhoP regulon, Salmonella typhi GFP reporter cells, confirmation, 4 h (AID 1850);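 note: 0% = induced wells with vehicle and 100% = uninduced wells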
Conditions: Salmonella Typhi PhoP-promoter GFP reporter, fluorescence, at 50 µM, stronger effect = higher value

| SMILES | inhibition [%] |
| --- | --- |
| CC1=NN(C(=O)c2c(Br)cnn2C)C(O)(C(F)(F)F)C1 (stereo not given) | 14.8 |
| CC(C)(C)c1ccc(C(=O)NNC(=S)NC(=O)c2cccnc2)cc1 | 7.73 |
| CCn1c(SCC(=O)Nc2oc(C)c3c(C)n[nH]c(=O)c23)nc2sc(C)c(C)c2c1=O | -1.81 |
| CCOc1ccc(NC(=O)C2CCCN(S(=O)(=O)c3ccc4[nH]c(=O)ccc4c3)C2)cc1 (stereo not given) | 4.78 |
| COc1ccc(NC2c3ccccc3C(=O)N2c2ccccn2)cc1 (stereo not given) | 0.4 |
| COc1ccc(C(C)=O)cc1CSc1nnc(Nc2ccc(C)cc2)s1 | 7.09 |
| Cc1nn2c(-c3cccnc3)ccnc2c1-c1ccccc1 | -4.51 |
| COc1ccc(N2C(=O)CC(C#N)=C2N)cc1 | 17.1 |
| COc1ccc(-n2nc(C)c3c(=O)c4c([nH]c32)CCCC4)cc1 | 7.61 |
| Cc1cccc(NC(=O)CN2C(=O)C(C)Oc3ccccc32)n1 (stereo not given) | -5.84 |
| CN1C(=O)Cc2cc(S(=O)(=O)N3CCN(c4ccc(Cl)cc4)CC3)ccc21 | 3.82 |
| C=CCc1c(C)nc(C)nc1N/N=C/c1ccccc1O | -9.46 |
| COc1ccc(OCCCC(=O)OC(C)C(=O)Nc2cccc(C(C)=O)c2)cc1 (stereo not given) | 15.1 |
| O=C(Cn1cc([N+](=O)[O-])ccc1=O)NCc1ccc(Cl)cc1Cl | -7.2 |
| CC(C)N(CCNCC(O)COc1ccc(C(C)(C)c2ccccc2)cc1)C(C)C (stereo not given) | -17.3 |
| COC(=O)c1ccc(CNCC(O)COc2ccc(-c3ccccc3)cc2)cc1 (stereo not given) | 10.8 |
| COc1ccc(OC)c(-n2nnnc2SCC(=O)NCc2ccc3c(c2)OCO3)c1 | 0.94 |
| COc1ccc2[nH]c3c(Cl)ncnc3c2c1 | 1.3 |
| COc1ccc2[nH]c3c(=S)nc[nH]c3c2c1 | 3.32 |
| c1ccc2c(c1)[nH]c1cnccc12 | 7.53 |
| c1ccc2c(c1)[nH]c1ccncc12 | -9.87 |
| COc1cc(NC(=O)CSc2nnc(-c3ccncc3)n2C2CCCCC2)ccc1NC(=O)c1ccco1 | -17.8 |

| SMILES | inhibition [%] |
| --- | --- |
| Cc1cc(C)c(S(=O)(=O)N2CCC(C(N)=O)CC2)cc1C | 16.3 |
| COc1ccc(-c2sc(Nc3ccc(F)c(F)c3F)nc2CCC(=O)NN)cc1 | 4.23 |
| CS(=O)(=O)N1N=C(c2ccco2)CC1c1ccccc1 (stereo not given) | -3.63 |
| NC(=O)C1CCN(C(=O)/C=C/c2cc(Br)ccc2F)CC1 | -0.48 |
| CCOC(=O)CNC(=S)NN(C)C | 10.8 |
| CC(C)(C)OC(=O)N[C@@H](Cc1ccccc1)C(=O)N1CCC(C(=O)N[C@@H](CCC(N)=O)C(=O)O)CC1 | -2.12 |
| CCOc1ccc(CCNC(=O)c2cc(=O)[nH]c3ccc(S(=O)(=O)N(CC)CC)cc23)cc1OCC | -9.13 |
| O=C1C=C(O)c2cccc3cccc1c23 | -13.1 |
| O=C1C(=O)c2cccc3cccc1c23 | -2.11 |
| CCOc1cc(N2CCOCC2)c(OCC)cc1NC(=O)CC12CC3CC(CC(C3)C1)C2 | -0.45 |
| COc1ccccc1Nc1nc(Cl)nc(NC(C)(C)C)n1 | -9.98 |
| Clc1ccc(-c2nc(Cc3ccccc3)no2)cc1 | 11.6 |
| OCCNCc1cc(Br)ccc1OCc1ccccc1 | -2.3 |
| OCCNCc1cc(Br)ccc1OCc1ccc(F)cc1 | 10.4 |
| CCSP1(=S)N=C(N2CCOCC2)C(C#N)=C2CCCN21 (stereo not given) | -5.06 |
| Cc1cccc(NCC(=O)N/N=C\c2cccn2C)c1 | -0.18 |
| COc1ccc(C(=O)NNC(=S)NC(=O)/C=C/c2cccs2)cc1 | 12 |
| O=C(NNC(=O)c1ccccc1O)c1ccco1 | 14.9 |
| O=C(NC(=S)NNC(=O)c1ccccc1O)c1cccs1 | 7.92 |
| O=C(NC(=S)NNC(=O)c1cc2ccccc2cc1O)c1ccco1 | -70.1 |
| O=C(NNC(=O)c1cccs1)c1ccco1 | 0.32 |
| O=C(Nc1ccc(NC(=O)c2cccs2)cc1)c1ccc(Br)o1 | 3.54 |

| SMILES | inhibition [%] |
| --- | --- |
| O=C(NC(=S)Nc1ccc(NC(=O)c2cccs2)cc1)c1ccco1 | -1.46 |
| O=C(NNC(=O)c1cccs1)c1ccc(Br)o1 | -19.9 |
| Cc1ccc(-c2nnn(CC(=O)Nc3ccccc3N3CCOCC3)n2)cc1 | -3.19 |
| COC(=O)C(O)(c1ccc(N(C)C(=O)OC(C)C)cc1)C(F)(F)F (stereo not given) | 0.83 |
| CCOc1ccc(S(=O)(=O)N(C)c2ccc(OCC(=O)NC3=NCCS3)cc2)cc1 | -20.3 |
| O=C(Nc1cccnc1Cl)c1cc(-c2ccc(F)cc2)on1 | 5.5 |
| CCN(CCn1cccn1)C(=O)c1cc(COc2ccc(F)c(F)c2)on1 | 6.34 |
| CCOC(=O)c1nc2c(=O)n(C)c(=O)n(C)c2n(C)c1=O | 2.99 |
| Cc1cccc(NC(=O)CSc2nnc(NC(=O)C3CC3)s2)c1C | 3.53 |
| O=C(Cc1ccccc1)NNC(=O)c1cccs1 | 6.4 |
| O=C(Cc1ccc(Cl)cc1)NNC(=S)NC(=O)c1cccs1 | 11.9 |
| O=C(NC(=S)NNC(=O)c1ccco1)c1ccc(F)cc1 | 0.37 |
| O=C(NC(=S)NNC(=O)c1ccco1)c1ccccc1 | 21.3 |
| CC(=O)N1CCN(c2ccccc2NC(=O)Cc2ccc(Cl)cc2)CC1 | -3.34 |
| COC(=O)C(Cc1ccc(O)cc1)NC(=O)CCNC(=O)c1ccco1 (stereo not given) | -6.89 |
| CCCc1cc(CN(C)C(=O)CC2C(=O)NCCN2Cc2ccccc2C)[nH]n1 (stereo not given) | -5.02 |
| CC(NS(=O)(=O)c1ccccc1)C(=O)NCc1ccco1 (stereo not given) | 4.53 |
| CC(=O)Nc1ccc(Nc2cc(C)c3ccccc3n2)cc1 | -5.65 |
| COc1ccc(Nc2cc(C)c3ccccc3n2)cc1 | -2.31 |
| Cc1ccc(Nc2cc(C)c3ccc(O)cc3n2)cc1C | 9.14 |
| COC(=O)c1cc(Nc2cc(C)c3c(O)cccc3n2)cc(C(=O)OC)c1 | -3.04 |

From PubChem BioAssay AID1850 (Southern Research Specialized Biocontainment Screening …, 2009)
